Shown is part of a subset that was picked to be rich in hits.
DT40 TDP1 CPT = DT40-hTDP1 cell growth loss with CPT; AID 686979; Potency, µM (top dose mostly 46.2 µM), inactives show top-dose activity change, negative = growth inhibition, most hits filed as inhibitors; chicken DT40 Tdp1-/-;hTDP1 cells + 20 nM CPT, ATP luminescence, 48 h; actives 12% (n = 420,000); note: potency is the fitted concentration of half-maximal effect; nearly all actives have a fitted effect of over 55% in size
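Cell growth measured by CellTiter-Glo luminescence after a minimum 48 h, 37 C compound exposure with 20 nM CPT in Tdp1-knockout DT40 cells stably expressing hTDP1, seeded 400/well; qHTS titration format.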
ALOX12 inh = inhibitors of human 12S-lipoxygenase ALOX12. P18054. purified 12hLO, xylenol orange hydroperoxide absorbance. Potency, µM (series often up to 108 µM), for the others: at the highest dose activity change, negative = inhibition, usual class: inhibitors. actives 1.1% (n = 580,000). AID 1671190; note: potency is the fitted concentration of half-maximal effect
Target sequence (P18054 whole entry, looked up): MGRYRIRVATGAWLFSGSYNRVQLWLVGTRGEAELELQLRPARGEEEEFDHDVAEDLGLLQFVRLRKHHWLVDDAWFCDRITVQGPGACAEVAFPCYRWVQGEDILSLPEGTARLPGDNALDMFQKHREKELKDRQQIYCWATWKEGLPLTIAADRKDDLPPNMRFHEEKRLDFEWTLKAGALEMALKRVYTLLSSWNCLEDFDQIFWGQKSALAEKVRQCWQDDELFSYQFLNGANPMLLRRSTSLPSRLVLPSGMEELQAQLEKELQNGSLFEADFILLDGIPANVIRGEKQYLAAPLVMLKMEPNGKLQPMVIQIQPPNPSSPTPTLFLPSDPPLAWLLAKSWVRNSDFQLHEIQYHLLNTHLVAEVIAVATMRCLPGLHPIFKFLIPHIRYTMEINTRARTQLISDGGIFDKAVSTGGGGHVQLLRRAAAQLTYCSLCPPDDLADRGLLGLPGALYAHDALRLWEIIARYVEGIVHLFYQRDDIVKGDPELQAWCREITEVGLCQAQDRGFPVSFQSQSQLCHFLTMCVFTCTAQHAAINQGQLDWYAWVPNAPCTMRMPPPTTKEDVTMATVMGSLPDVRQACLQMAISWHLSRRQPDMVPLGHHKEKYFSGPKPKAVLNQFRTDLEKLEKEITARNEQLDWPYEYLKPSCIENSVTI
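Hydroperoxide product was detected by ferrous iron/xylenol orange as the 573 to 405 nm absorbance ratio. Arachidonic acid at 40 uM (final) was turned over for 30 min at room temperature by 150 nM human 12hLO, pH 7.0 Hepes buffer, after 15 min compound preincubation.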
HT1080NT lethal = kills 2HG-producing HT-1080-NT fibrosarcoma cells | HT-1080-NT fibrosarcoma viability, CellTiter-Glo ATP luminescence, 48 h | Potency, µM (highest dose often 46.1 µM), without a hit: top-dose activity, negative = less viability, actives largely listed as cytotoxic | actives 1.6% (n = 360,000) | AID 686970;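 note: NT is the 2HG producing partner of a matched IDH1 knockdown line; potency is the fitted concentration of half-maximal effect; 0% = DMSO-treated cells and -100% = media-only wells without cells; nearly all actives have a fitted effect of over 55% in size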
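Read-out is CellTiter-Glo luminescence after 10 minutes at room temperature, following 48 hours' compound treatment of HT-1080-NT cells (750 cells/well, RPMI, 5% FBS, 37 degrees C).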
IL1B secr inh = inhibitors of inflammasome signaling (IL-1 beta secretion); THP-1 LPS/ATP IL-1B secretion, AlphaLISA, 16 h; active compounds read low; activity change, % at 57.5 µM; actives 4.7% (n = 360,000); AID 743279; in the data active = activity change below about -50%; inconclusive = mostly about -30% to -49%
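THP-1 cells pretreated 1 hr with compounds (up to 57.5 uM final), then stimulated with LPS (250 ng/mL final) plus ATP (1.25 mM final); secreted IL-1B measured by AlphaLISA after 16 hr, decreased signal indicating inhibition.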
HT1080 IDH1KD tx = HT-1080 IDH1 knockdown cell toxicity (counter line); HT-1080 IDH1 knockdown viability, ATP luminescence, 48 h; Potency, µM (series often up to 46.1 µM), for inactives: at the top dose activity, negative = toxicity, actives largely listed as cytotoxic; actives 2% (n = 360,000); AID 686971;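 note: potency is the fitted concentration of half-maximal effect; 0% = DMSO wells and -100% = cell-free medium wells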
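Using the IDH1-knockdown HT-1080 line run in the same batch and compound series as the NT line, viability after 48 h at 37 °C was determined by CellTiter-Glo luminescence and expressed as % activity.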
DT40 TDP1 no CPT = qHTS for Inhibitors of human tyrosyl-DNA phosphodiesterase 1 (TDP1): qHTS in cells in absence of CPT. actives 15% (n = 420,000). Potency, µM (titrated, usually from 46.2 µM), inactives show at the top dose activity change, negative = growth inhibition, actives largely listed as inhibitors. AID 686978, 2013. DT40 Tdp1-/- hTDP1 cells, no CPT, ATP luminescence, 48 h; note: potency is the fitted concentration of half-maximal effect; nearly all actives have a fitted effect of over 55% in size
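No-CPT arm: Tdp1-/-;hTDP1 DT40 cells (400/well) plus compounds, incubated ≥48 hr at 37 °C. Readout CellTiter-Glo luminescence.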
Starred values were filed as active, the others as inactive; ? = inconclusive; / = not tested or not shown; [ ] = dose if it differs, or a comment. Unless noted, calls come from the whole dose curve; as a rule, active = well fitted curve in the direction sought with a large enough effect; inconclusive = small, poorly fitted or top-dose-only effect, or another doubt; inactive = no such curve, though single readings can be large; an effect the other way counts as inactive or inconclusive. Unless noted, % is set by controls: 0 for no effect and ±100 for the full control effect.

SMILES	DT40 TDP1 CPT	ALOX12 inh	HT1080NT lethal	IL1B secr inh	HT1080 IDH1KD tx	DT40 TDP1 no CPT
O=S(=O)(NC(c1ccccc1)c1ccccc1)c1cccc2nsnc12	/	11.2µM*	/	/	/	/
COc1ccc(O)cc1CN1CCC(Cc2ccc(C(=O)O)cc2)C1 (stereo not given)	/	87.3%	/	/	/	/
CCOc1ccc(S(=O)(=O)N2CC(=O)Nc3ccccc32)cc1	?	70.1%	?	52.3	11.6µM*	?
C[C@@H](NC(=O)C1CCOCC1)c1onc(-c2ccc(Cl)cc2)c1C(=O)O	/	-16.1%[176 µM]	/	/	/	/
CCN(CC)c1ccc(C(=O)OCc2c(C)noc2C)cc1	13.1%	3.8%	-22.9%	-9.5	-18.0%	?
CCCCN(C)CCNC(=O)c1cc2c(=O)[nH]c3ccccc3c2n1C	4.8%	-0.7%	-15.5%	-16.3	-9.7%	-28.1%
c1ccc(-c2nc(-c3ccccn3)no2)cc1	16.4µM*	1.8%	12.6µM*	21.7	10µM*	?
O=C(c1ccncc1)N1CCCC(N2CCN(c3cccc(C(F)(F)F)c3)CC2)C1 (stereo not given)	16.4µM*	0.8%	-8.7%	0.0	-6.9%	?
Cc1ccc([N+](=O)[O-])cc1N=C1C(=O)Nc2ccccc21	-20.3%	0.0%	-28.6%	-88.6*	?	-29.8%
CC(C)(C)c1ccc(NC(=O)COC(=O)c2ccccc2OCC(=O)Nc2ccc(Br)cc2)cc1	15.8µM*	/	/	/	/	?
COc1ccc(N2C(=O)C3CCCN3C2c2cc(OC)c(OC)c(OC)c2)cc1 (stereo not given)	-15.5%	30.1%[57.4 µM]	2.1%	-21.1	-11.4%	-15.2%
CN(C)CCCNC(=S)NCC(c1ccc(Cl)cc1Cl)c1c[nH]c2ccccc12 (stereo not given)	?	?	20.6µM*	-104.5*	16.4µM*	?
Cc1ccc(F)c(S(=O)(=O)N2CCC3(CC2)C(C(=O)O)CC(=O)N3C)c1 (stereo not given)	/	-12.5%	/	/	/	/
NC1(C#Cc2ccc3oc(=O)c(-n4cc(-c5ccsc5)nn4)cc3c2)CCCCC1	8.2µM*	-12.2%	-2.1%	-99.3*	-18.3%	8.2µM*
O=c1c2sccc2ncn1Cc1coc(-c2ccccc2)n1	/	4.4%	/	/	/	/
Cc1cc(=O)n2c3c(c4c(cc13)c(CN(C)C)cc(=O)n4C)OC2	8.2µM*	18.0%	-13.1%	-13.1	?	6.51µM*
Cc1ccc(CNC(=S)NC2CCC(C(C)(C)C)CC2)cc1 (stereo not given)	?	?	7.3%	24.9	-12.0%	23.1µM*
CC(C)CCNC(=O)Cn1ccn2nc(-c3ccccc3)c(CO)c2c1=O	/	15.9%	/	/	/	/
CCC(=O)N1CCN(c2nc(CC)nc3sc4c(c23)CCCC4)CC1	-26.9%	0.0%	-27.7%	-22.6	-15.3%	?
COc1ccc(C2CC(=O)C(c3cccc(C)c3)=CN2Cc2ccccc2)cc1 (stereo not given)	/	0.1%	/	/	/	/
O=C1NC[C@H](Cc2ccccc2)N(CC2CCN(CCC34CC5CC(CC(C5)C3)C4)CC2)C1=O	20.6µM*	-2.8%	-6.4%	-72.7*	-5.1%	?
COc1ccc(NC(=S)N(CCC(C)C)C2CCN(C(C)C)CC2)cc1Cl	-15.8%	?	-19.3%	?	-12.6%	?
Fc1ccc(/C=N/Nc2cccc(Cl)c2)cc1F	/	3.98µM*	/	/	/	/
Cc1ccc(SC(C)C(=O)NC2CC2)cc1 (stereo not given)	8.9%	0.0%	?	-0.7	13.1%	24.3%
CCc1c(C(=O)Nc2ccccc2)csc1C	/	8.3%	/	/	/	/
SMILES	DT40 TDP1 CPT	ALOX12 inh	HT1080NT lethal	IL1B secr inh	HT1080 IDH1KD tx	DT40 TDP1 no CPT
Cc1nc2cccnc2n1-c1cccc(C(=O)NCc2cccc(Cl)c2)c1	20.6µM*	-18.6%	/	/	/	18.4µM*
CCCn1c(SCC(=O)NC2CCCCC2)nnc1-c1ccco1	11.5%	6.1%	?	0.0	16.4%	-22.5%
CCOc1ccc(C(=O)/C=C/Nc2ccc(S(=O)(=O)N=C(N)N)cc2)cc1	?	-21.6%	?	4.0	18.4µM*	-13.8%
COc1ccc2sc(-c3ccc(N(C)C)cc3)c(C#CC(C)(C)O)c2c1	8.2µM*	3.7%	?	16.6	?	8.2µM*
CC(OC(=O)c1ccc(NC(=O)CC#N)cc1)C(=O)Nc1ccc(Oc2ccccc2)cc1 (stereo not given)	/	-11.8%	/	/	/	/
CC(NC(=O)Cc1ccccc1[N+](=O)[O-])c1ccccc1 (stereo not given)	/	3.9%	/	/	/	/
COc1cccc(Cn2cc(C(=O)c3ccccc3)c(=O)c3cc4c(cc32)OCO4)c1	?	-1.7%	/	/	/	?
CC[C@]12c3[nH]c4ccc(OC)cc4c3CCN1C(=O)C(CC(=O)NCCCOC)C[C@@H]2C(=O)N1CCN(C(=O)C2CC2)CC1 (stereo not given in full)	?	0.0%	0.8%	-1.8	3.5%	3.0%
COc1ccc2c(C(=O)NCc3ccc4c(c3)OCO4)c(-c3ccc(S(C)(=O)=O)cc3)sc2c1	23.1µM*	-23.9%	7.6%	48.9	7.3%	16.4µM*
S=C(Nc1ccc(Nc2ccccc2)cc1)NC1CCCCCC1	23.1µM*	44.7µM*	?	-79.0*	?	16.4µM*
O=C(COC(=O)c1ccc2c(c1)-c1ccccc1C2=O)c1cccc([N+](=O)[O-])c1	/	4.4%	/	/	/	/
Fc1ccc2nc([C@H]3CCN(C4CCC4)C3)[nH]c2c1	/	14.4%[176 µM]	/	/	/	/
COc1ccc(CN(C)CC(=O)Nc2cc3oc4ccccc4c3cc2OC)c(OC)c1	13µM*	-5.6%	-1.6%	-10.8	-9.6%	10.3µM*

Screens as filed in PubChem.
